Reference: PubChem BioAssay (NCI)
The panel holds about 83,000 compounds, 20% with a hit somewhere; the sample as a whole holds those more often.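 Results are percent growth after 48 hours of single-concentration exposure. 100 means growth as in untreated cells, lower positive values show inhibition; negative values down to -100 show cell death.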 The source made the active and inactive calls. The calls were made as follows: active = growth percent below 10; inactive = the rest.

Columns and labels:
Assay in all cases: NCI-60 one-dose screen, 48 h (100 = growth as untreated, 0 = no growth, -100 = all killed)
Conditions in all cases: 10 µM
SK-MEL-2 melanoma = system: SK-MEL-2 melanoma
SN12C renal = system: SN12C renal
UO-31 renal = system: UO-31 renal
TK-10 renal = system: TK-10 renal
ACHN renal = system: ACHN renal
CAKI-1 renal = system: CAKI-1 renal
A498 renal = system: A498 renal
CCRF-CEM leukemia = system: CCRF-CEM leukemia
MOLT-4 leukemia = system: MOLT-4 leukemia
SR leukemia = system: SR leukemia
RPMI-8226 leukemia = system: RPMI-8226 leukemia
OVCAR-8 ovarian = system: OVCAR-8 ovarian
OVCAR-5 ovarian = system: OVCAR-5 ovarian
OVCAR-4 ovarian = system: OVCAR-4 ovarian
SK-OV-3 ovarian = system: SK-OV-3 ovarian
IGROV1 ovarian = system: IGROV1 ovarian
OVCAR-3 ovarian = system: OVCAR-3 ovarian
HS 578T breast = system: HS 578T breast
NCI/ADR-RES ovarian = system: NCI/ADR-RES ovarian

Measured: growth

Cc1ccc(NC(=O)/C=N/O)cc1C
inactive: SK-MEL-2 melanoma 103% | SN12C renal 103% | UO-31 renal 71.6% | TK-10 renal 122% | ACHN renal 99.1% | CAKI-1 renal 92.1% | CCRF-CEM leukemia 90% | MOLT-4 leukemia 85.7% | SR leukemia 87% | RPMI-8226 leukemia 96.6% | OVCAR-8 ovarian 98.6% | OVCAR-5 ovarian 96.9% | OVCAR-4 ovarian 85.2% | SK-OV-3 ovarian 81.3% | IGROV1 ovarian 117% | OVCAR-3 ovarian 87% | HS 578T breast 95.7% | NCI/ADR-RES ovarian 112%
active: A498 renal 3.77%

Cc1ccc(C)c2c1sc1nc3n[nH]c(N)c3c(=N)n12
inactive: SK-MEL-2 melanoma 96.1% | SN12C renal 104% | UO-31 renal 85.8% | TK-10 renal 116% | ACHN renal 101% | CAKI-1 renal 90.5% | A498 renal 103% | CCRF-CEM leukemia 97.3% | MOLT-4 leukemia 96% | SR leukemia 97.6% | RPMI-8226 leukemia 93.2% | OVCAR-8 ovarian 97.9% | OVCAR-5 ovarian 106% | OVCAR-4 ovarian 101% | SK-OV-3 ovarian 127% | IGROV1 ovarian 127% | OVCAR-3 ovarian 114% | HS 578T breast 107% | NCI/ADR-RES ovarian 110%

O=C/C=C/c1ccc([N+](=O)[O-])cc1Cl
active: SR leukemia 0.062%
inactive: SK-MEL-2 melanoma 94.2% | SN12C renal 97.5% | UO-31 renal 74.5% | TK-10 renal 139% | ACHN renal 115% | CAKI-1 renal 107% | A498 renal 117% | CCRF-CEM leukemia 42.6% | MOLT-4 leukemia 86.6% | RPMI-8226 leukemia 82.1% | OVCAR-8 ovarian 91.2% | OVCAR-5 ovarian 115% | OVCAR-4 ovarian 114% | SK-OV-3 ovarian 104% | IGROV1 ovarian 82.5% | OVCAR-3 ovarian 108% | HS 578T breast 108% | NCI/ADR-RES ovarian 101%

O/N=C1\CCC2CCCCC2C1 (stereo not drawn)
inactive: SK-MEL-2 melanoma 101% | SN12C renal 113% | UO-31 renal 95.5% | TK-10 renal 101% | ACHN renal 97.3% | CAKI-1 renal 96.2% | A498 renal 103% | CCRF-CEM leukemia 103% | MOLT-4 leukemia 98.6% | SR leukemia 87.1% | RPMI-8226 leukemia 104% | OVCAR-8 ovarian 112% | OVCAR-5 ovarian 104% | OVCAR-4 ovarian 97.8% | SK-OV-3 ovarian 105% | IGROV1 ovarian 105% | OVCAR-3 ovarian 111% | HS 578T breast 108% | NCI/ADR-RES ovarian 109%

COc1ccc(/C(CS(=O)(=O)c2ccccc2)=N\O)cc1
inactive: SK-MEL-2 melanoma 113% | SN12C renal 96.9% | UO-31 renal 104% | TK-10 renal 92.5% | ACHN renal 109% | CAKI-1 renal 101% | A498 renal 102% | CCRF-CEM leukemia 96.3% | MOLT-4 leukemia 98.4% | SR leukemia 87% | RPMI-8226 leukemia 101% | OVCAR-8 ovarian 103% | OVCAR-5 ovarian 104% | OVCAR-4 ovarian 99.4% | SK-OV-3 ovarian 112% | IGROV1 ovarian 109% | OVCAR-3 ovarian 125% | HS 578T breast 104% | NCI/ADR-RES ovarian 115%

Oc1cc(O)c(Br)cc1Br
inactive: SK-MEL-2 melanoma 96.6% | SN12C renal 101% | UO-31 renal 85.2% | TK-10 renal 94.3% | ACHN renal 103% | CAKI-1 renal 95.9% | A498 renal 96.7% | CCRF-CEM leukemia 95.4% | MOLT-4 leukemia 93.1% | SR leukemia 85.7% | RPMI-8226 leukemia 99.4% | OVCAR-8 ovarian 103% | OVCAR-5 ovarian 107% | OVCAR-4 ovarian 98.2% | SK-OV-3 ovarian 107% | IGROV1 ovarian 102% | OVCAR-3 ovarian 110% | HS 578T breast 107% | NCI/ADR-RES ovarian 105%

COc1ccc(-c2[nH]ncc2-c2cc(OC)c(OC)c(OC)c2)cc1
inactive: SN12C renal 20.8% | UO-31 renal 11.6% | TK-10 renal 44.7% | ACHN renal 14.8% | OVCAR-5 ovarian 20.7% | OVCAR-4 ovarian 26.8% | IGROV1 ovarian 28.8% | HS 578T breast 16.1% | NCI/ADR-RES ovarian 14.5%
active: SK-MEL-2 melanoma -2.39% | CAKI-1 renal 6.08% | A498 renal -19.9% | CCRF-CEM leukemia 2.66% | MOLT-4 leukemia -6.22% | SR leukemia 0.125% | RPMI-8226 leukemia 0.214% | OVCAR-8 ovarian 9.19% | SK-OV-3 ovarian -0.205% | OVCAR-3 ovarian -17.5%

C#C[C@]1(O)CC[C@H]2[C@@H]3CC[C@H]4CC(F)(F)CC[C@]4(C)[C@H]3CC[C@@]21C
inactive: SK-MEL-2 melanoma 115% | SN12C renal 87.4% | UO-31 renal 102% | TK-10 renal 97.7% | ACHN renal 89.3% | CAKI-1 renal 84.6% | A498 renal 41.1% | CCRF-CEM leukemia 74.7% | MOLT-4 leukemia 95.7% | RPMI-8226 leukemia 80.1% | OVCAR-8 ovarian 84.6% | OVCAR-5 ovarian 88.5% | OVCAR-4 ovarian 94.2% | SK-OV-3 ovarian 60.8% | IGROV1 ovarian 94.2% | OVCAR-3 ovarian 93.9% | HS 578T breast 77.6% | NCI/ADR-RES ovarian 92.2%
active: SR leukemia 8.15%

COc1ccc(-c2cn[nH]c2-c2cc(OC)c(OC)c(OC)c2)cc1
inactive: SK-MEL-2 melanoma 29.2% | SN12C renal 26.3% | UO-31 renal 33% | TK-10 renal 58% | ACHN renal 20.7% | CAKI-1 renal 17.4% | OVCAR-8 ovarian 22.5% | OVCAR-5 ovarian 31.1% | OVCAR-4 ovarian 45% | SK-OV-3 ovarian 10.2% | IGROV1 ovarian 29.4% | HS 578T breast 23% | NCI/ADR-RES ovarian 27.1%
active: A498 renal -12.1% | CCRF-CEM leukemia 6.38% | MOLT-4 leukemia 4.95% | SR leukemia 3.17% | RPMI-8226 leukemia 6.58% | OVCAR-3 ovarian -8.09%

O=C(NCCCl)c1cc(Cl)cc(Cl)c1
inactive: SK-MEL-2 melanoma 117% | SN12C renal 97% | UO-31 renal 84% | TK-10 renal 117% | ACHN renal 107% | CAKI-1 renal 96.8% | A498 renal 80.9% | CCRF-CEM leukemia 97.2% | MOLT-4 leukemia 105% | SR leukemia 103% | RPMI-8226 leukemia 102% | OVCAR-8 ovarian 102% | OVCAR-5 ovarian 107% | OVCAR-4 ovarian 95.1% | SK-OV-3 ovarian 103% | IGROV1 ovarian 106% | OVCAR-3 ovarian 114% | HS 578T breast 103% | NCI/ADR-RES ovarian 105%

CS(=O)(=O)Nc1ccc(OCc2nnc(-c3ccc(Cl)cc3)o2)c(F)c1
inactive: SK-MEL-2 melanoma 112% | SN12C renal 88.1% | UO-31 renal 74.1% | TK-10 renal 111% | ACHN renal 86% | CAKI-1 renal 91.3% | A498 renal 62.5% | CCRF-CEM leukemia 97.5% | MOLT-4 leukemia 81% | SR leukemia 81.2% | RPMI-8226 leukemia 87.9% | OVCAR-8 ovarian 98.1% | OVCAR-5 ovarian 99.5% | OVCAR-4 ovarian 82.1% | SK-OV-3 ovarian 88.8% | IGROV1 ovarian 104% | OVCAR-3 ovarian 107% | HS 578T breast 98.1% | NCI/ADR-RES ovarian 96.9%

C[C@]12CC[C@H]3[C@@H](CC=C4C[C@@H](O)CC[C@@]43C)[C@@H]1CC[C@@H]2C(=O)C/C=N/O
inactive: SK-MEL-2 melanoma 95.9% | SN12C renal 91.7% | TK-10 renal 99.5% | ACHN renal 89.4% | CAKI-1 renal 83.2% | A498 renal 90.1% | CCRF-CEM leukemia 71.8% | MOLT-4 leukemia 69.2% | SR leukemia 91.6% | RPMI-8226 leukemia 59.6% | OVCAR-8 ovarian 91.9% | OVCAR-5 ovarian 106% | OVCAR-4 ovarian 83.6% | SK-OV-3 ovarian 97.1% | IGROV1 ovarian 76.7% | OVCAR-3 ovarian 89.8% | HS 578T breast 92.5% | NCI/ADR-RES ovarian 84.4%
active: UO-31 renal -94.6%

COc1cc(-c2nc3cc(Cl)c(Cl)cc3[nH]2)ccc1OCC(=O)NN
inactive: SK-MEL-2 melanoma 95.9% | SN12C renal 78.7% | UO-31 renal 71.1% | TK-10 renal 126% | ACHN renal 72.6% | CAKI-1 renal 41% | A498 renal 83.1% | CCRF-CEM leukemia 59.8% | MOLT-4 leukemia 67.8% | SR leukemia 77.4% | RPMI-8226 leukemia 107% | OVCAR-8 ovarian 76.4% | OVCAR-5 ovarian 98.1% | OVCAR-4 ovarian 85.3% | SK-OV-3 ovarian 93.3% | IGROV1 ovarian 86.6% | OVCAR-3 ovarian 93% | HS 578T breast 95.1% | NCI/ADR-RES ovarian 87.8%

CCOC(=O)Cn1nnc(-c2ccc(OCc3ccccc3F)cc2)n1
inactive: SK-MEL-2 melanoma 100% | SN12C renal 98.2% | UO-31 renal 58% | TK-10 renal 105% | ACHN renal 84.6% | CAKI-1 renal 76.5% | A498 renal 40.9% | CCRF-CEM leukemia 92.4% | MOLT-4 leukemia 90% | SR leukemia 35.4% | RPMI-8226 leukemia 90.8% | OVCAR-8 ovarian 101% | OVCAR-5 ovarian 92.6% | OVCAR-4 ovarian 86.4% | SK-OV-3 ovarian 93.5% | IGROV1 ovarian 87.9% | OVCAR-3 ovarian 100% | HS 578T breast 81.2% | NCI/ADR-RES ovarian 57%

CC(=O)N(O)c1ccc(/C=C/c2ccccc2)cc1
active: UO-31 renal -30.8% | TK-10 renal 4.86% | ACHN renal -18.1% | CAKI-1 renal 0.955% | A498 renal -78.8% | SR leukemia 9.19% | SK-OV-3 ovarian 9.48% | IGROV1 ovarian -14%
inactive: SK-MEL-2 melanoma 92.7% | SN12C renal 26.5% | CCRF-CEM leukemia 26.5% | MOLT-4 leukemia 41.8% | RPMI-8226 leukemia 46.8% | OVCAR-8 ovarian 32.1% | OVCAR-5 ovarian 33.1% | OVCAR-4 ovarian 54.7% | OVCAR-3 ovarian 42% | HS 578T breast 61.7% | NCI/ADR-RES ovarian 22.6%

CCOc1ccc2c(c1)CC[C@@H]1[C@@H]2CC[C@]2(C)[C@@H](O)[C@@H](O)C[C@@H]12
inactive: SK-MEL-2 melanoma 115% | SN12C renal 93.7% | UO-31 renal 89.3% | TK-10 renal 105% | ACHN renal 126% | CAKI-1 renal 89.8% | A498 renal 107% | CCRF-CEM leukemia 87.9% | MOLT-4 leukemia 95.2% | SR leukemia 88.5% | RPMI-8226 leukemia 92.9% | OVCAR-8 ovarian 95.1% | OVCAR-5 ovarian 95.7% | OVCAR-4 ovarian 90.2% | SK-OV-3 ovarian 113% | IGROV1 ovarian 106% | OVCAR-3 ovarian 118% | HS 578T breast 113% | NCI/ADR-RES ovarian 107%

CCOC(=O)c1c(C)n(-c2ccc(Cl)cc2)c2ccc(OC(=O)/C=C/c3ccccc3)cc12
inactive: SK-MEL-2 melanoma 64.2% | SN12C renal 86.6% | UO-31 renal 83.1% | TK-10 renal 96% | ACHN renal 98.7% | CAKI-1 renal 103% | A498 renal 68.7% | CCRF-CEM leukemia 75.1% | MOLT-4 leukemia 69.8% | SR leukemia 26.7% | RPMI-8226 leukemia 67.6% | OVCAR-8 ovarian 88.8% | OVCAR-5 ovarian 108% | OVCAR-4 ovarian 81.6% | SK-OV-3 ovarian 93.9% | IGROV1 ovarian 88.3% | OVCAR-3 ovarian 77.7% | HS 578T breast 82.6% | NCI/ADR-RES ovarian 61.7%
